According to PubChem BioAssay (NCATS):
A number with no mark means an inactive call. Records with an inconclusive call do not appear. The list shows a part of the results. A call without a number means that no potency is given here. Activity calls are given as the source filed them. Unless noted, the call rests on the fitted dose curve; in most records, active means well fitted curve in the direction sought with a large enough effect; inconclusive means small, poorly fitted or top-dose-only effect, or another doubt; inactive means no such curve, though single readings can be large; an effect the other way counts as inactive or inconclusive.

Tests used:
[1] = biological target: Androgen receptor (Homo sapiens) (UniProt P10275); assay: qHTS assay for small molecule agonists of androgen receptor signaling (AID 588515; active means well fitted curve in the direction sought with a large enough effect in the signal ratio, with a control signal flat; the % refers to the signal ratio); settings: AR-UAS-bla HEK293, beta-lactamase ratio, agonist 16 h; stronger effect = higher value
How it was run: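 EC50 and efficacy came from Hill fits of titrations (up to 92 uM) normalized to 30 nM R1881 as 100% and DMSO as 0%. Compound exposure was 16 h at 37 C on AR-UAS-bla HEK293 cells, with a 405/460/530 nm CCF4 fluorescence read.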

[2] = biological target: Androgen receptor (Homo sapiens) (UniProt P10275); assay: qHTS assay for small molecule antagonists of androgen receptor signaling (AID 588516; active means well fitted curve in the direction sought with a large enough effect in the signal ratio, with a control signal flat, not every such curve was filed as active; the % refers to the signal ratio); settings: AR-UAS-bla HEK293, beta-lactamase ratio, antagonist mode, 16 h; series mostly up to 76.8 µM
How it was run: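 Compounds tested in titration against 10 nM R1881 in AR-responsive bla reporter HEK 293 cells; CCF4 fluorescence (460/530 nm) after 16 h exposure gave IC50 and efficacy.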

[3] = biological target: Peroxisome proliferator-activated receptor delta (Homo sapiens) (UniProt Q03181); assay: qHTS assay for small molecule antagonists of peroxisome proliferator-activated receptor delta signaling (AID 588535; active means well fitted inhibition curve with a large enough effect in the signal ratio, with a control signal flat, not every such curve was filed as active; the % refers to the signal ratio); settings: HEK293T PPARd-UAS-bla, beta-lactamase FRET ratio, 18 h; series mostly up to 76.7 µM
How it was run: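 Cell-based beta-lactamase assay in antagonist mode: 4000 HEK293T PPAR-delta-UAS-bla cells per well, 5 hr preincubation then 18 hr compound incubation at 37 C. IC50 obtained by Hill equation fitting.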

[4] = Counterscreen for APE1 Inhibitors: Fluorescent Dye Displacement Assay (AID 2564); settings: DNA fluorescent dye displacement counterscreen, fluorescence; series mostly up to 28.5 µM;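 further: loss of thiazole orange fluorescence as the dye is displaced from duplex DNA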; further: potency means the concentration at half of the fitted maximal effect
How it was run: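 Compounds are scored by their ability to displace Thiazole Orange (250 nM) from a 50 nM TAMRA-tagged duplex bearing a tetrahydrofuran abasic site. Buffer is 50 mM Tris-HCl pH7.5, 50mM NaCl, 2 mM MgCl2, 0.01% Tween-20.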

[5] = biological target: DNA repair nuclease/redox regulator APEX1 (Homo sapiens) (UniProt P27695); assay: Confirmation qHTS Assay for Inhibitors of the Human Apurinic/apyrimidinic Endonuclease 1 (APE1) (AID 2572); settings: purified APE1, fluorogenic abasic-site DNA cleavage; further: potency means the concentration at half of the fitted maximal effect; nearly all actives have a fitted effect of over 30% in size
How it was run: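 15 min RT compound–APE1 preincubation → add 50 nM final THF-abasic TAMRA/BHQ-2 dsDNA → immediate kinetic read, 3 × 60 s, Ex 525/Em 598 → Δ fluorescence (read 3 − read 1).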

[6] = tested on: HIV-1 nucleocapsid protein NCp7 (binding to TG oligonucleotide); assay: HIV Nucleocapsid (AID 346; call rule not given here;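 further: potency means the concentration at half of the fitted maximal effect; potency is for inhibitors that block NC binding and lower polarization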); settings: HIV-1 NC / fluorescein-TGTGTGTG probe, fluorescence polarization
How it was run: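 Inhibition of nucleocapsid binding to single-stranded 5'-TGTGTGTG probe (10 nM) was measured by fluorescence polarization after 1 hr at room temperature with 100 nM protein under high-salt, zinc-containing, reducing conditions.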

[7] = qHTS Assay for Inhibitors of Fructose-1,6-bisphosphate Aldolase from Giardia Lamblia: Giardia lamblia growth inhibition (AID 2785); settings: Giardia lamblia trophozoite growth inhibition; series mostly up to 57.5 µM; further: nearly all actives have a fitted effect of over 70% in size
How it was run: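 Whole-parasite growth test: Giardia WB trophozoites in TYI-S-33 (pH 7.0), 100 per well, incubated 48 h at 37C with compound. ATP content was read by ATPlite luminescence.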

[8] = qHTS Assay for Inhibitors of Fructose-1,6-bisphosphate Aldolase from Giardia Lamblia: Mammalian cellular toxicity (AID 2786); settings: mammalian cell viability counter-screen; series mostly up to 57.5 µM;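 further: compound exposure lasted 48 h before reading; nearly all actives have a fitted effect of over 60% in size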
How it was run: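 Mammalian cytotoxicity surrogate: Chinese hamster ovary cells exposed to compound for 48 h at 37 °C. Cellular ATP then measured with ATPlite reagent, 20 min incubation.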

[9] = biological target: Fructose-bisphosphate aldolase (Giardia intestinalis (strain ATCC 50803 / WB clone C6)) (UniProt A8B2U2); assay: qHTS Assay for Inhibitors of Fructose-1,6-bisphosphate Aldolase from Giardia Lamblia: Primary screen confirmation (AID 2787); settings: purified Giardia aldolase enzyme activity; series mostly up to 57.5 µM;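 further: aldolase product measured through coupled diaphorase step turning resazurin into fluorescent resorufin; nearly all actives have a fitted effect of over 45% in size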
How it was run: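 Confirmation of primary hits by qHTS up to 57.5 uM final compound. Enzyme at 40 nM with 30 uM ZnCl2, 10 min RT pre-incubation, then substrate/coupling/resorufin-forming detection mix for 20 min before fluorescence read at 525/598 nm.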

[10] = biological target: Fructose-bisphosphate aldolase A (Oryctolagus cuniculus) (UniProt P00883); assay: qHTS Assay for Inhibitors of Fructose-1,6-bisphosphate Aldolase from Giardia Lamblia: Rabbit FBPA Selectivity (AID 2794); settings: Rabbit muscle FBPA enzyme inhibition, selectivity counter-screen; series mostly up to 57.5 µM; further: nearly all actives have a fitted effect of over 60% in size
How it was run: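 Glyceraldehyde-3-phosphate-coupled detection measures rabbit Class I aldolase turnover via AmpLite Red fluorescence. Compounds (final up to 57.5 uM) preincubated 10 min; signal read 20 min post-substrate at RT.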

[11] = qHTS Assay for Inhibitors of Fructose-1,6-bisphosphate Aldolase from Giardia Lamblia: Coupling assay counterscreen confirmation (AID 2795); settings: GAPDH coupling enzyme counterscreen, biochemical; series mostly up to 57.5 µM; further: nearly all actives have a fitted effect of over 55% in size
How it was run: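 Concentration-response counterscreen (up to 57.5 uM final) of aldolase-screen hits against coupling enzymes only. Substrate, coupling system and AmpLite Red were added after a 10 min RT preincubation; fluorescence was taken 20 min later at 525/598 nm.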

[12] = biological target: Endonuclease 4 (Escherichia coli (strain K12)) (UniProt P0A6C1); assay: Counterscreen for APE1 Inhibitors: qHTS Assay for Inhibitors of Endonuclease IV (AID 2565); further: potency means the concentration at half of the fitted maximal effect; settings: E. coli Endo IV, fluorogenic AP-site DNA cleavage; series mostly up to 27.1 µM
How it was run: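 Enzymatic AP-site incision assay using a double-stranded THF substrate labelled with TAMRA and BHQ-2; released fluorescence signals activity. Enzyme 2 nM, substrate 50 nM, 15 min compound preincubation.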

[13] = biological target: DNA repair nuclease/redox regulator APEX1 (Homo sapiens) (UniProt P27695); assay: qHTS FP-Based Assay for Inhibitors of the Human Apurinic/apyrimidinic Endonuclease 1 (APE1) (AID 2573); settings: APE1 binding to TAMRA-labelled double-stranded DNA, fluorescence polarization displacement; series mostly up to 28.5 µM
Excerpt: The apurinic/apyrimidinic endonuclease APE1 is the primary mammalian enzyme responsible for the removal of abasic (or AP) sites in DNA and functions centrally in the base excision DNA repair (BER) pathway. […] Thus, targeting APE1 could improve the efficacy of current treatment paradigms by promoting selective sensitization or protection of diseased and normal cells, respectively.
In order to gain insight into the mode of action of confirmed APE1 inhibitors, we implemented a miniaturized fluorescence polarization assay designed to report on compounds which competitively displace ds-DNA substrate. The fluorescence polarization assay has been implemented in 384- and 1536-well format for binding of TAMRA-labeled double-stranded DNA probe not containing a quencher. The binding of protein to DNA is inhibited by ATA, a general inhibitor of APE1 activity.
See also related primary fluorogenic assay (AID 2517). […]
Three uL of enzyme were dispensed to 1536-well Greiner black solid bottom plates. […] The plates were immediately transferred into ViewLux High-throughput CCD imager (Perkin-Elmer) in order to measure the reaction progress in kinetic mode (three reads every 60 seconds) using 525 nm excitation and 598 nm emission fluorescence protocol. The fluorescence intensity difference between the third and the first time points was used to compute reaction progress.

[14] = biological target: Lethal(3)malignant brain tumor-like protein 1 (Homo sapiens) (UniProt Q9Y468); assay: qHTS Assay for the Inhibitors of L3MBTL1: Hit Validation (AID 540279); settings: L3MBTL1 methyl-lysine binding inhibition, biochemical qHTS; further: potency means the concentration at half of the fitted maximal effect; nearly all actives have a fitted effect of over 70% in size
How it was run: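 AlphaScreen displacement: 50 nM L3MBTL1 bound to 75 nM biotin-H3K9me1 peptide for 30 min, compound added for 30 min at room temperature, then beads at 10 ug/mL final for 30 min in the dark. Cefsulodin titration served as intraplate control.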

[15] = Confirmation and Secondary Assay for Modulators of Hemoglobin Beta Chain Splicing at IVS2 654 locus (AID 910); settings: HeLa EGFP-654 splicing reporter, GFP fluorescence, 48 h; series mostly up to 38.3 µM;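 further: HeLa cells stably carrying EGFP split by mutant beta-globin IVS2-654 intron; per-well total GFP intensity by laser scanning cytometry after 2-day treatment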
How it was run: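 Readout: per-well total peak green fluorescence (488 nm ex, 500–520 nm em) from objects 5–250 µm, reflecting correct splicing of an EGFP-654 reporter. Compounds were applied for 2 days at 37 °C to overnight-plated HeLa EGFP-654 cells; controls were DMSO and 500 nM IVS2-654 PNA.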

[16] = Confirmation and Secondary Assay for Modulators of Hemoglobin Beta Chain Splicing at IVS2 705 locus (AID 930); settings: HeLa EGFP-705 splicing reporter, GFP fluorescence, 48 h; series mostly up to 38.3 µM;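 further: HeLa cells stably expressing the EGFP-705 splicing reporter; GFP fluorescence per well restored by corrected splicing of the IVS2-705 intron in EGFP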
How it was run: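 HeLa IVS2-705 EGFP reporter cells, 500/well, compound 2 d at 37C; correct splicing yields fluorescent EGFP. Control: 500 nM antisense PNA. Read-out: total peak GFP intensity.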

[17] = biological target: Ubiquitin carboxyl-terminal hydrolase 1 (Homo sapiens) (UniProt O94782); assay: Inhibitors of USP1/UAF1: Pilot qHTS (AID 504865); settings: purified USP1/UAF1, Ub-rhodamine cleavage fluorescence; series mostly up to 114 µM;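 further: rhodamine fluorescence freed from ubiquitin-rhodamine substrate followed over time; top concentration of the series differs between compounds; nearly all actives have a fitted effect of over 35% in size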
How it was run: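 Enzyme-free wells gave the negative control, while test wells held 1nM USP1/UAF1 preincubated with compound for 15 min at room temperature. Ub-Rho at 150nM final started the reaction, and fluorescence at 480/540 nm was recorded kinetically.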

[18] = qHTS assay to identify small molecules that stimulate interleukin-8 (IL-8) secretion (AID 651758; active means well fitted activation curve with a large enough effect in the signal ratio; the % refers to the signal ratio); settings: HTRF ratio (665/615); series mostly up to 92.2 µM
How it was run: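 Secreted IL-8 measured by TR-FRET sandwich (cryptate and XL665 antibodies) from THP-1 cells exposed to compound overnight (16 hrs, 37 C).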

[19] = biological target: Cytochrome P450 3A4 (Homo sapiens) (UniProt P08684); assay: qHTS Assay for Activators of Cytochrome P450 3A4 (AID 885); settings: recombinant CYP3A4, Luciferin-PPXE luminescence, 60 min; series mostly up to 57.1 µM; further: nearly all actives have a fitted effect of over 65% in size
How it was run: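 Signal was normalized against complete inhibition by 57 uM ketoconazole. The reaction used 20nM CYP3A4 with 25uM Luciferin-PPXE, 10-min compound preincubation and a 60-min NADPH-supported step at RT.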

Chain of DNA repair nuclease/redox regulator APEX1 (Homo sapiens) (P27695 whole entry, looked up): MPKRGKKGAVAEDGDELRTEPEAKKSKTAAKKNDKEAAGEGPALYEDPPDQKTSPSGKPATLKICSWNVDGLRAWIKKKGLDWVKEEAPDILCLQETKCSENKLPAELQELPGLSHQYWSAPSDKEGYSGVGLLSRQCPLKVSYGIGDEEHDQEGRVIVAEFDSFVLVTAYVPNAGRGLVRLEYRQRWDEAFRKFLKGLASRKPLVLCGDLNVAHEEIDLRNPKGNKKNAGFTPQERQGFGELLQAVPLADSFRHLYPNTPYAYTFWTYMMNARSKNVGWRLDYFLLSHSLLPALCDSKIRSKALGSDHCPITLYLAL
Chain of Fructose-bisphosphate aldolase A (Oryctolagus cuniculus) (P00883 whole entry, looked up): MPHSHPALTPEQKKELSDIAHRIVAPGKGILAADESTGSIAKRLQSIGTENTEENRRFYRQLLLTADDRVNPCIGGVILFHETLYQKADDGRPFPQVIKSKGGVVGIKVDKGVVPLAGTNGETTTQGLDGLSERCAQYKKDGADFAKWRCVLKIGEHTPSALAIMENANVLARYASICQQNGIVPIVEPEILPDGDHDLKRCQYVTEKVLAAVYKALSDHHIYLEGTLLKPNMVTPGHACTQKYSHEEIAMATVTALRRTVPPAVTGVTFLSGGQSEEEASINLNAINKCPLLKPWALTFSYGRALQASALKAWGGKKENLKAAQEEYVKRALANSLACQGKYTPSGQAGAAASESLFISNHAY
Chain of Fructose-bisphosphate aldolase (Giardia intestinalis (strain ATCC 50803 / WB clone C6)) (A8B2U2 whole entry, looked up): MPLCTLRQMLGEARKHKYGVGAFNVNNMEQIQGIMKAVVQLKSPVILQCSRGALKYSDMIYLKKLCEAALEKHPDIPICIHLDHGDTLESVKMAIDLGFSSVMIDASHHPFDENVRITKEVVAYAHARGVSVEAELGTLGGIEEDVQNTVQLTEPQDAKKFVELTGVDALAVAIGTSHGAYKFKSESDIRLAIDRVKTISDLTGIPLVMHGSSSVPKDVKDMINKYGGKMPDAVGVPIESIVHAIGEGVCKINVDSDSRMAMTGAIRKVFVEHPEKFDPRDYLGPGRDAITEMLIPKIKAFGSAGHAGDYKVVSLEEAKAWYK
Chain of Androgen receptor (Homo sapiens) (P10275 whole entry, looked up): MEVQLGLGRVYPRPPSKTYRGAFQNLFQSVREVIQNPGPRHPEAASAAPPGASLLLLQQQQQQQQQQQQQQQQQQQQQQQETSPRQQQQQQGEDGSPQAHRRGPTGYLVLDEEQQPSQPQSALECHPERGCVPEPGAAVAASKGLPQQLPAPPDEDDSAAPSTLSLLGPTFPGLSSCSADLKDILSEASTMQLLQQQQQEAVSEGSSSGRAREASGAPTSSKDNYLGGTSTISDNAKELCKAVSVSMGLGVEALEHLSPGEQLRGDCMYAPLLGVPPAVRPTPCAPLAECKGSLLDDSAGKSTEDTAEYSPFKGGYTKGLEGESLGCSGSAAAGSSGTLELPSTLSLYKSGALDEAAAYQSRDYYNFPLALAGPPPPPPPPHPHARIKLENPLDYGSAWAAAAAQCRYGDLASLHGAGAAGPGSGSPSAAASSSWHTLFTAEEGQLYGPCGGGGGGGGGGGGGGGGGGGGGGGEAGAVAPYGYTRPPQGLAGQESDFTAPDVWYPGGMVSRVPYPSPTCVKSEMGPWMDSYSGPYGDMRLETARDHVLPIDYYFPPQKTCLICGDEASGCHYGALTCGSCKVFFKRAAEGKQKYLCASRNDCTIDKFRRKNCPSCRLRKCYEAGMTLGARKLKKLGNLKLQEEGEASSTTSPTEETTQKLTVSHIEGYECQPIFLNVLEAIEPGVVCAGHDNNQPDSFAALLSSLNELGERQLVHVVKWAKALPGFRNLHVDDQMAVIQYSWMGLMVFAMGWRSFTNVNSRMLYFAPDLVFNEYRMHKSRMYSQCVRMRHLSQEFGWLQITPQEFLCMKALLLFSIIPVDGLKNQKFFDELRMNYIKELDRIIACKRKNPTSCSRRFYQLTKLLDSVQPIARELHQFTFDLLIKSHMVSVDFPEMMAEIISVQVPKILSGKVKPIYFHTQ
Chain of Peroxisome proliferator-activated receptor delta (Homo sapiens) (Q03181 whole entry, looked up): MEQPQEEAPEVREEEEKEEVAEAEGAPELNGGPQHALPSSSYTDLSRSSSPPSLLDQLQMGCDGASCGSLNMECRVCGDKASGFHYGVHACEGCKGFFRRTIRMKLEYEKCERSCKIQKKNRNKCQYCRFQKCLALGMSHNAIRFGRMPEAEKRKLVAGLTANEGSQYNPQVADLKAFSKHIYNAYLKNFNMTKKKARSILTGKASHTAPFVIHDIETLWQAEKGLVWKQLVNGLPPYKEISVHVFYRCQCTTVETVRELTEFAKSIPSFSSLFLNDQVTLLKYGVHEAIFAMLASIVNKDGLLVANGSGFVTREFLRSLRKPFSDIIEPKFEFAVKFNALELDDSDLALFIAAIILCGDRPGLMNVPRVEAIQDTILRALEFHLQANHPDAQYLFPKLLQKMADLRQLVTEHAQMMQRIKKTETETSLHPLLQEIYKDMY
Chain of Ubiquitin carboxyl-terminal hydrolase 1 (Homo sapiens) (O94782 whole entry, looked up): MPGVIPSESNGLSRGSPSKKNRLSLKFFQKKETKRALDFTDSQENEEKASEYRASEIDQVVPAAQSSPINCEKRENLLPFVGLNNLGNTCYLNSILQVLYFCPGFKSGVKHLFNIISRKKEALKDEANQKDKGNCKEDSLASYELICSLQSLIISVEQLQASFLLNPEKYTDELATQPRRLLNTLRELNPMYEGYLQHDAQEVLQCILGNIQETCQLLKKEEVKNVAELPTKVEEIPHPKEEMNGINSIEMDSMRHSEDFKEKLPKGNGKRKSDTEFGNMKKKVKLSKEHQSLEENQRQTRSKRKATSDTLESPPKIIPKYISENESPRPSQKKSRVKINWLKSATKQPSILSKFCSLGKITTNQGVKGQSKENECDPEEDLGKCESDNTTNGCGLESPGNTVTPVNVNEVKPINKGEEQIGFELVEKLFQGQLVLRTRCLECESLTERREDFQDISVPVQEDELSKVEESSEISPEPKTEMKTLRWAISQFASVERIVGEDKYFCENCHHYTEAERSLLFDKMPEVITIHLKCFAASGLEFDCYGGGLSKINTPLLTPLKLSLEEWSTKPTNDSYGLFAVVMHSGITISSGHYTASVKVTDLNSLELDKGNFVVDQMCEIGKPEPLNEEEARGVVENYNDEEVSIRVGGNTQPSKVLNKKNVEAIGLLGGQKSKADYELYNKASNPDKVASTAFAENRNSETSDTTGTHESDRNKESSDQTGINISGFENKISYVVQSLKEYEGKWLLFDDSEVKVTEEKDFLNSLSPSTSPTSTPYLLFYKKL
Chain of Cytochrome P450 3A4 (Homo sapiens) (P08684 whole entry, looked up): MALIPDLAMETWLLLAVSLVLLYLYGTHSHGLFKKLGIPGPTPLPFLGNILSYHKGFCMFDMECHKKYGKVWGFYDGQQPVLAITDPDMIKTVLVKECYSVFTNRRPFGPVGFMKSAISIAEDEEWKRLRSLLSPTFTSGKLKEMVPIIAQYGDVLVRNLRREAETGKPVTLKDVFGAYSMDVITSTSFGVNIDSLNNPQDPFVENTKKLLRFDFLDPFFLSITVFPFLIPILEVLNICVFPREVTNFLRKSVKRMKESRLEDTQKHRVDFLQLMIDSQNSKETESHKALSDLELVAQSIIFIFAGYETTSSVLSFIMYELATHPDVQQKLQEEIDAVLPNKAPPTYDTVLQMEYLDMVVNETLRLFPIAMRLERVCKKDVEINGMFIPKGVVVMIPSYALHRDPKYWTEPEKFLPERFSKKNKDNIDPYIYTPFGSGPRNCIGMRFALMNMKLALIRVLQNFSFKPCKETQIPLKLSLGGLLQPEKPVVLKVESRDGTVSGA
Chain of Lethal(3)malignant brain tumor-like protein 1 (Homo sapiens) (Q9Y468 whole entry, looked up): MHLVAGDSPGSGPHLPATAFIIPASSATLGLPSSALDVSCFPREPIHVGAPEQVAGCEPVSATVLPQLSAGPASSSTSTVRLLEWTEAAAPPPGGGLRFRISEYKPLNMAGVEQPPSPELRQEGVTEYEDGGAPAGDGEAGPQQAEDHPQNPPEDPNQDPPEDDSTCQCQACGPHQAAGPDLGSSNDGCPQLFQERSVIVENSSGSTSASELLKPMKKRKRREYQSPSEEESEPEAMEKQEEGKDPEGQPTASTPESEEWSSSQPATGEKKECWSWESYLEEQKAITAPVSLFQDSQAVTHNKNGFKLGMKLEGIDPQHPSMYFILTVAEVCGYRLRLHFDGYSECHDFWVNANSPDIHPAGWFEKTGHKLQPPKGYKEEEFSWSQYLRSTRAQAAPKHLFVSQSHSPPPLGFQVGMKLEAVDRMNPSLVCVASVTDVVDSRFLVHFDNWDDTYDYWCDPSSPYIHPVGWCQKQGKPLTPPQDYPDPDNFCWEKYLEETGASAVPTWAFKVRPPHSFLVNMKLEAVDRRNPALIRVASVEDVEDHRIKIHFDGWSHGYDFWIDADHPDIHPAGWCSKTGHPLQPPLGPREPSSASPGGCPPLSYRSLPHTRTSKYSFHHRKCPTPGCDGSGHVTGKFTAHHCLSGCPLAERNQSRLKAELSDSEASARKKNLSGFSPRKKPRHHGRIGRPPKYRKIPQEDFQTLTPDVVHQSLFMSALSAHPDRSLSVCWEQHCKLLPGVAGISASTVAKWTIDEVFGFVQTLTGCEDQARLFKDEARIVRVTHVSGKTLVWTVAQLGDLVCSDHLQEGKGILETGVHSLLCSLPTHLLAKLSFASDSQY

C=C(C)CCl
activation [1]: 8.69% | outcome [2]: inactive | outcome [3]: inactive

O=C(OCC1O[C@@H](OC(=O)c2cc(O)c(O)c(O)c2)[C@@H](OC(=O)c2cc(O)c(O)c(O)c2)[C@@H](OC(=O)c2cc(O)c(O)c(O)c2)[C@@H]1OC(=O)c1cc(O)c(O)c(O)c1)c1cc(O)c(O)c(O)c1 (stereo not given in full)
Potency [4]: 3.98 µM (active) | Potency [5]: 6.3 nM (active)

CN1CCN(c2ncc3nc(-c4cc(F)cc(F)c4)c(=O)n(Cc4cccs4)c3n2)CC1
Potency [6]: > 20 µM

COc1ccccc1CNc1ncnc2ccc(-c3ccc(N(C)C)cc3)cc12
Potency [6]: > 20 µM

CCCCC(=O)N/N=C/c1c(O)n(-c2ccccc2)c(=O)[nH]c1=O
outcome [7]: inactive | outcome [8]: inactive | outcome [9]: inactive | outcome [10]: inactive | outcome [11]: inactive

COc1ccc(CNCCc2c[nH]c3ccccc23)cc1OC
activity change, negative = inhibition [7]: 0.258% [at 10.4 µM] | outcome [8]: inactive | outcome [9]: inactive | outcome [10]: inactive | outcome [11]: inactive

COc1cccc(Cn2c(=O)c(-c3ccccc3)nc3cnc(OC)nc32)c1
Potency [6]: > 20 µM

COc1ccc(-n2c(=O)cnc3cnc(Nc4ccccc4)nc32)cc1
Potency [6]: > 4 µM

N#Cc1ccccc1-c1cncnc1NCc1cccnc1
Potency [6]: > 20 µM

COCCNc1nc(-c2ccccc2CN(C)C)nc2ccccc12
Potency [6]: > 20 µM

Cc1c(C(=O)O)cccc1-n1c(C)cc(/C=C2\C(=O)NC(=O)N(c3ccc4c(c3)OCO4)C2=O)c1C
Potency [4]: inactive | Potency [12]: inactive | Potency [5]: 12600 nM (active) | outcome [13]: inactive | Potency [14]: 1.68 µM (active)

O=[N+]([O-])c1ccc(O)c([N+](=O)[O-])c1
outcome [15]: inactive | outcome [16]: inactive | Potency [17]: inactive | outcome [2]: inactive | Potency [18]: inactive

O=C(NC(=S)N1C[C@H]2C[C@H](C1)c1cccc(=O)n1C2)c1ccc(F)cc1
outcome [7]: inactive | outcome [8]: inactive | outcome [9]: inactive | outcome [10]: inactive | outcome [11]: inactive

COc1ccccc1-c1nc(N(C)Cc2ccco2)c2ccccc2n1
Potency [6]: > 20 µM

COc1ccccc1CNc1ncnc2ccc(-c3ccccc3CN(C)C)cc12
Potency [6]: > 20 µM

S=c1[nH]c2ccccc2[nH]1
Potency [19]: inactive | activation [1]: -0.602% | outcome [2]: inactive | Potency [18]: inactive

CN(C)C(=O)c1ccc(-c2nc(N(C)Cc3ccco3)c3ccccc3n2)cc1
Potency [6]: > 20 µM

COC(=O)N1CCC2(CCCN(c3ccccn3)C2)CC1
Potency [6]: > 20 µM

c1cncc(-c2nccc(NCc3cccs3)n2)c1
Potency [6]: > 20 µM

Cn1cc(-c2nc3cnc(Oc4cccc(Cl)c4)nc3n(C3CC3)c2=O)c2ccccc21
Potency [6]: > 20 µM

O=C(O)c1cc[c]([Sb](=[O])([OH])[OH])cc1[N+](=O)[O-]
Potency [12]: 10 µM (active) | Potency [5]: 56.2 nM (active)

COCCn1c(=O)c(-c2ccc(OC)cc2)nc2cnc(OCc3ccccc3)nc21
Potency [6]: > 20 µM

COCCNc1nc(-c2ccccc2Cl)nc2ccccc12
Potency [6]: > 20 µM
